Reference: PMC12136788
Changes are numbered by the printed parent chain. In all, about 24,000 sequences were measured (“enrichment r”: median about 0.99, highest 2% from about 3.7 on). This excerpt belongs to a sample that is enriched for the highest values.

T1: UNK ZnF1-3 (human, UniProt Q9C0B0 31-174)
T1 sequence: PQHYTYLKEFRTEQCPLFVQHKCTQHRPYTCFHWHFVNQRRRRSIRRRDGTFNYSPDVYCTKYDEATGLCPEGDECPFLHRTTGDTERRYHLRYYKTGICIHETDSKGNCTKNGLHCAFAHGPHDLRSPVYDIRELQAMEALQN

B1: chr18:47247233:47247234:+_ENSMUSG00000042705_ENSMUST00000049388|mus_hu|motif|central (ssRNA)
RNA: GGGAGUUCUACAGUCCGACGAUCUUGUAUAUGGCUAUUUUCUUAAUUUUAUUCAUGUAAUUACCAAAGCUCUGUAUUCGGCGGAGGUACACAUCUUAUCUUGUAUCCAUGGACGCUCCUUGAUACAUUAUGGUAUCAUCCAGCCAACAGAGGAUUGAGCAUCA
B2: chr1:178670160:178670161:-_ENSMUSG00000057335_ENSMUST00000057037|mus_mus|FALSE|FALSE (ssRNA)
RNA: GGGAGUUCUACAGUCCGACGAUCCUGAGGCCUCGAGUCAACAGACCGACCGUUGUUUCCUUCUGGUGUUUUAGAAUGAACUAAUGGAGGUAUCUUUCGGAAGUUGAGACUUUCAUCAAAAACACGAUCAACCAACUCUUCUCUCAACAGAGGAUUGAGCAUCA
B3: 98562344_98563384_6126_CDS_ENSG00000196367_ENST00000456197|human|control|control (ssRNA)
RNA: GGGAGUUCUACAGUCCGACGAUCCCAUGCUCAUCACUGCCAGGCGCGUCUUCACCAGCUCCAGACUCAGCAUCACCAGCUCGCUUGUACCUGAGGUGGCUUCGGUGCUUCCUGACGCUGCCUGAGGGUUUAAAUGCUCCCGGACAACAGAGGAUUGAGCAUCA
B4: 33247490_33252972_1089_CDS_ENSG00000083642_ENST00000315596|human|control|control (ssRNA)
RNA: GGGAGUUCUACAGUCCGACGAUCCCUGCCCAAGUAGCACUGCCAAAGUGGCUUGUUUUGAGAAGCCAAUUCUGAAUCCUUUGCCCCAAACAUUUUUGCCAGUAGUUUAACAACUUGUAGGCGCUCCUCAUUAUCAUUGCUCUUCAACAGAGGAUUGAGCAUCA
B5: chr12:39756943:39756944:-_ENSG00000139116_ENST00000544797|hu_mus|hu_hu_hu_mus_False|1_18 (ssRNA)
RNA: GGGAGUUCUACAGUCCGACGAUCGGUUUGGCUGUUACCCCCAAGGGAAUCCUGCAAGAGUCUUGUCAGCUUAGAGUCUCUGUAAGGGACAUGGGUGGCUCUCUUGCUCUUGUCCCCCAAGGCACUUAUUACAUUCCCAAGUGCCAACAGAGGAUUGAGCAUCA
B6: chr2:224824363:224824364:+_ENSG00000135900_ENST00000258383|hu_mus|FALSE|FALSE (ssRNA)
RNA: GGGAGUUCUACAGUCCGACGAUCAGCUUCUUUCUCUAUGCCAAGGCUCUGACGUUUCGCCUCUUCGCUUUUGAUGUAGCAGCUAUUGAUAAAUGCAGUUUUGAGAAGGUCCAACGAAAAGGUUUCUUGUAAGCGAGAUCCAAACAACAGAGGAUUGAGCAUCA
B7: 64079182_64079302_4442_3pUTR_ENSMUSG00000025959_ENSMUST00000114086|mouse|control|control (ssRNA)
RNA: GGGAGUUCUACAGUCCGACGAUCCCCACAGCCAACAAAGGACUCUGAAGCAAGCAAGCACCAUCAUGGUAUCUCAGUGCGCCCUGCUCCAAGAGAGAUCAGGAGCAGAUCACAAAGACCUCACUGAUACAAAAGAGAAAUUACCAACAGAGGAUUGAGCAUCA
B8: chrX:12193597:12193598:+_ENSMUSG00000031007_ENSMUST00000033313|mus_mus|motif|central (ssRNA)
RNA: GGGAGUUCUACAGUCCGACGAUCACAAAGCUAGUCUCUUCUGAAAUCAACAUAGUAUUUUUAAUAAUUUUAAUAUCUCGGCGGAACCACACGGAUCACCAAACUUGCAGAAGAGAUUAAAAACAGCUAGCUUGCUAGUCAUAUCAACAGAGGAUUGAGCAUCA
B9: chr8:104081237:104081238:+_ENSG00000155097_ENST00000518738|hu_mus|motif|central (ssRNA)
RNA: GGGAGUUCUACAGUCCGACGAUCAACACACAGAAUUAUGCAUACCAUGAUAUCAAGGAGGAAAAUACCUCUUUAAAUAAACGGUUCGGUUUAUAAAUAAACUCUGAUUUUUUUCAGUACACAUUUACAGACCUGAUCAAUAAACAACAGAGGAUUGAGCAUCA
B10: chr4:136876768:136876769:-_ENSMUSG00000006699_ENSMUST00000051477|mus_hu|FALSE|FALSE (ssRNA)
RNA: GGGAGUUCUACAGUCCGACGAUCAAAAAAAAAAAAAAACACACACACACAAAAAUUUUUUUUUUGAAACAACAAAAAAAAAUAGUACUAAUCACUUUUCUGACAAUACAAUUACUCAAAAUUAACUAGUACUGGGAGGGGGAACAACAGAGGAUUGAGCAUCA
B11: chr1:82457952:82457953:+_ENSG00000117114_ENST00000335786|hu_mus|motif|central (ssRNA)
RNA: GGGAGUUCUACAGUCCGACGAUCAGCUUUGCUGAAACAAUUUACAUGUCAUUAGAACUUUACCAUAAAAUAAAUUAAUUACGGAAUAUAGCCAGAAGGAAUAUGGAAGAGUAAUAUUUCUGUUUUAUUUUAUUUUUAUUUUAUCAACAGAGGAUUGAGCAUCA
B12: chr10:111893621:111893622:+_ENSG00000148700_ENST00000277900|hu_hu|motif|central (ssRNA)
RNA: GGGAGUUCUACAGUCCGACGAUCUAAUUCAGACAGAUAGCUGUUUAUGGUGAAUUAUAAUAAUACUUCAUGAGGGCAGAGCGGAUUAAAACUAGUAAUUGCUUAAAAUUCAAAGCCAUUUCUGGACAUAUAAAAUGAGAGAUGCAACAGAGGAUUGAGCAUCA
B13: chr10:111893599:111893600:+_ENSG00000148700_ENST00000277900|hu_hu|FALSE|FALSE (ssRNA)
RNA: GGGAGUUCUACAGUCCGACGAUCAUUCAGACAGAUAGCUGUUUAUGGUGAAUUAUAAUAAUACUUCAUGAGGGCAGAGCUAAUUAAAACUAGUAAUUGCUUAAAAUUCAAAGCCAUUUCUGGACAUAUAAAAUGAGAGAUGAACAACAGAGGAUUGAGCAUCA
B14: 94906243_94906363_1931_3pUTR_ENSG00000149212_ENST00000536441|human|control|control (ssRNA)
RNA: GGGAGUUCUACAGUCCGACGAUCAAAUAAAACACAUCAUUGCACAUUACAGCCGCAAAAAACAAAAAAAAAAAAACAAACGGCUAAACUUUGACACUAGAGAACUGAAUAAUUUUUGAUGCUAUAUCACAAAUAGCUUCAAUGCAACAGAGGAUUGAGCAUCA
B15: 23644147_23644267_867_3pUTR_ENSMUSG00000028986_ENSMUST00000030841|mouse|control|control (ssRNA)
RNA: GGGAGUUCUACAGUCCGACGAUCUUGAAUAAGUGGUUCAGCUUGUACUGUUUUACUUAGGAAAUUCUUCGAUAUAAGAGGAAACCUGACUUUAGCAAGGAUAUCAACCAUGAAUGGCUGGCGGUUAGGCUCAUCAUAUUUCAACAACAGAGGAUUGAGCAUCA
B16: chr2:25965407:25965408:-_ENSG00000143970_ENST00000336112|hu_mus|motif|central (ssRNA)
RNA: GGGAGUUCUACAGUCCGACGAUCAUGUGCUGCCGGAAUAAAAUCUCUAGGCAGGCUCUUUUCAUCAGAUGCUUGGCCUCGGGAGAAUAUGUAAUUCUCCUGGCCUAAAGUGGUUUGCUCACUCACUGGUGCCUCAGUCUUACCCAACAGAGGAUUGAGCAUCA
B17: 82834861_82834981_3494_CDS_ENSG00000038427_ENST00000343200|human|control|control (ssRNA)
RNA: GGGAGUUCUACAGUCCGACGAUCUUCAUUGACAGUACCCACUUCUCCCAAUCCUUCGUCGAUAAUGGAGGAAGCUGUACCAGAAAACUUUUGCACAGCACUGGGAAGCACUGGAACAACAGAGCUGCUGACUGUGACCAGUUGCAACAGAGGAUUGAGCAUCA
B18: chr14:70842435:70842436:-_ENSG00000213463_ENST00000256366|hu_hu|motif|central (ssRNA)
RNA: GGGAGUUCUACAGUCCGACGAUCCUGCACCUGUAACCUGUGCUGCACUCUCAGAGACACAGCAUAGCCUGCAUUACGAAAGAGGUCGGCAGCAUCCUGGUGCAGCAGGUUCUUUAGGUCUUGGCCAUUUACCGAAAGGAUCUUCAACAGAGGAUUGAGCAUCA
B19: chr6:13622506:13622507:-_ENSG00000010017_ENST00000011619|hu_mus|FALSE|FALSE (ssRNA)
RNA: GGGAGUUCUACAGUCCGACGAUCAGGAAGCAAUGUAAAGCGACAAAAACCUGUCCCCAGUACAUAAUUAAAAAAAAAUCUAAAUUUCAAAUCAGCAGAGCCGGUCUACUUCCAUGUUGACUGUUUGCCACAAUGUGAGUGUGACAACAGAGGAUUGAGCAUCA
B20: chr1:109605286:109605287:-_ENSG00000197780_ENST00000461096|hu_mus|hu_hu_hu_mus_True|8_88 (ssRNA)
RNA: GGGAGUUCUACAGUCCGACGAUCAAGUUUCAGAGUAACAUUCAGUAUACUUAAAUCAUGCAAUUAUCCUUAUUAUAAGCUAAGCAGAAUAAUAAUUUAAUACCGUAAGUGAACUACACACAAAGCCGUGUAUUCAGAAAUGGUCAACAGAGGAUUGAGCAUCA
B21: chr10:111893621:111893622:+_ENSG00000148700_ENST00000277900|hu_hu|FALSE|FALSE (ssRNA)
RNA: B12 RNA with G82U, G83A
B22: chr18:56900473:56900474:+_ENSMUSG00000024590_ENSMUST00000025486|mus_mus|FALSE|FALSE (ssRNA)
RNA: GGGAGUUCUACAGUCCGACGAUCAACAUCUAUCUCUUCAAUGCACACGUUCCCCGUGGCUGAGGCAGAGUGGGAAAUGCUAACACUGCUGCUCGCCUCCGACUCCUCCACAUCAACUCUCUUCCGCUUUCCUCUGGUGGUGCGCAACAGAGGAUUGAGCAUCA

target: T1, UNK ZnF1-3; assay: nsRBNS (natural sequence RNA bind-n-seq); RBNS binding buffer (assumed for nsRBNS): 25 mM Tris pH 7.5, 150 mM KCl, 3 mM MgCl2, 0.01% Triton X-100, 500 ug/ml BSA, 20 U/ml SUPERase-In, 4 C; UNK is unkempt and MSI1 is Musashi-1; names of the RNAs are library labels; protein concentration not given here; high values mean tight binding

Binder | binding signal [enrichment R]
B1 | 1.03
B2 | 1
B3 | 0.681
B4 | 0.879
B5 | 0.497
B6 | 1
B7 | 1.03
B8 | 1.81
B9 | 0.25
B10 | 3.42
B11 | 3.79
B12 | 4.04
B13 | 4.42
B14 | 6.07
B15 | 0.91
B16 | 0.714
B17 | 0.912
B18 | 0.468
B19 | 2.67
B20 | 0.504
B21 | 5.27
B22 | 1.08
